The values that follow come from PubChem BioAssay (NCI).

The panel holds about 83,000 compounds, 20% with a hit somewhere; the sample as a whole holds those more often.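 Assay: single dose, 48 h. Readout: percent growth (0 = no net growth; negative = cell death). Active: <10.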 A number with no mark means an inactive call. Calls of active or inactive are those of the source.

What all share (test): NCI-60 one-dose screen, 48 h (100 = growth as untreated, 0 = no growth, -100 = all killed)
Assay [1] has as its system SK-MEL-2 melanoma. To be noted: 10 µM unless noted.
The subject of assay [2] is EKVX NSCLC. The conditions noted are these: 10 µM unless noted.
Assay [3] concerns SN12C renal. To be noted: 10 µM unless noted.
For assay [4], the system named is UO-31 renal. The conditions noted are these: 10 µM unless noted.
For assay [5], the system named is TK-10 renal. To be noted: 10 µM unless noted.
The test system of assay [6] is ACHN renal. To be noted: 10 µM unless noted.
For assay [7], the system named is A498 renal. To be noted: 10 µM unless noted.
Assay [8] concerns CCRF-CEM leukemia. To be noted: 10 µM unless noted.
Assay [9] relates to MOLT-4 leukemia. The conditions noted are these: 10 µM unless noted.
In assay [10] the test system is SR leukemia. The conditions noted are these: 10 µM unless noted.
Assay [11] deals with RPMI-8226 leukemia. The conditions noted are these: 10 µM unless noted.
Assay [12] relates to OVCAR-8 ovarian. The conditions noted are these: 10 µM unless noted.
Assay [13] relates to OVCAR-5 ovarian. The conditions noted are these: 10 µM unless noted.
Assay [14] deals with OVCAR-4 ovarian. To be noted: 10 µM.
The test system of assay [15] is SK-OV-3 ovarian. The conditions noted are these: 10 µM unless noted.
Assay [16] relates to IGROV1 ovarian. To be noted: 10 µM unless noted.
For assay [17], the system named is OVCAR-3 ovarian. The conditions noted are these: 10 µM unless noted.
Assay [18] relates to NCI/ADR-RES ovarian. The conditions noted are these: 10 µM unless noted.
The test system of assay [19] is HS 578T breast. To be noted: 10 µM unless noted.

With `CCCCCN(CCCCC)CCCCCCCCN1CCCc2ccccc21`, the growth in [1] was 89.7%; in assay [2], 76.7%; in [3] it was 89.7%; in assay [4] it was 62%; in [5], 89%; in [6], 91.1%. Also, the growth in assay [7] was 114%; in assay [8], 81.7%; in assay [9] it was 27.7%; in assay [10], 21.5%; in assay [11] it was 84.1%; in assay [12] it was 89.1%. The growth in assay [13] is 107%; in assay [14], 95.9%; in [15], 106%; in [16], 76.4%; in assay [17], 72.1%; in assay [18], 92.2%.
As to `COC(=O)[C@H](CC(C)C)NC(=O)NC(=O)NC(=O)CI`, the growth is 78.8% in assay [1]; 94.8% in assay [2]; 76.5% in assay [3]; -76.3% (active) in [4]; 72.3% in [5]; 37% in assay [6]. The growth in assay [8] was -46.3% (active); in assay [9] it was 4.18% (active); in [10] it was -51% (active); in [11], 61.6%; in assay [12], 73.3%; in [14] it was 59%. Further, the growth in assay [15] was 92.4%; in assay [16], 62%; in assay [17], -74.1% (active); in assay [19] it was 106%; in assay [18] it was 92.2%.
For the compound `Nc1nnc(CSc2nnc3n(Cc4ccccc4)c(=O)c4c5c(sc4n23)CCCC5)s1`, the growth in assay [1] was 109%; in assay [2], 93.2%; in assay [3], 91.9%; in assay [4] it was 84.6%; in [5], 113%; in assay [6], 94.9%. Further, the growth was 103% in assay [7]; 69.1% in assay [8]; 71.1% in assay [9]; 84% in [10]; 65.4% in assay [11]; 98.7% in assay [12]. The growth was 103% in assay [13]; 98.8% in [14]; 42.7% in [15]; 92.3% in assay [17]; 106% in assay [19]; 94.4% in [18].
Regarding `COc1ccc(C(=O)c2nccc3cc(OC)c(OC)cc23)cc1OC`, the growth in assay [1] is 108%; in assay [2], 90.1%; in assay [3], 72.1%; in assay [4], 82.8%; in [5], 132%; in [6], 91.7%. For the same compound, the growth in assay [7] was 64.6%; in assay [8], 132%; in assay [9], 103%; in assay [10], 102%; in assay [11], 133%; in assay [12], 94.3%. Further, the growth was 86.5% in assay [13]; 108% in assay [14]; 108% in assay [15]; 87.2% in assay [17]; 98% in [19]; 83.9% in assay [18].
With `COc1ccc2nc3c(cc2c1)C(=O)CC(c1ccccc1)C3` (configuration not stated), the growth in [1] was 70%; in assay [2], 44.5%; in [3], 40.7%; in assay [4] it was 34.5%; in [5], 64%; in assay [6] it was 43.9%. The growth in [7] was -13.5% (active); in assay [8] it was 10.7%; in assay [9], 17.8%; in [10], 17.7%; in assay [11] it was 55.4%; in [12], 39%. Besides, the growth in assay [13] was 61.2%; in assay [14], 92.7%; in assay [15] it was 52.2%; in [16], 35.8%; in assay [17], -7.18% (active); in assay [18] it was 13.2%.
In the case of `C[C@]12CCc3nc(Nc4ccccc4)sc3C1=CC[C@@H]1[C@@H]2CC[C@]2(C)/C(=N/NC(N)=S)CC[C@@H]12`, the growth was 66.9% in assay [1]; 78.2% in assay [2]; 49.2% in assay [3]; 60% in [4]; 38.3% in assay [5]; 31.6% in assay [6]. Besides, the growth was 48% in assay [7]; 18.7% in assay [8]; 8.01% (active) in [9]; 13.1% in assay [10]; -1.05% (active) in assay [11]; 56.9% in assay [12]. The growth was 91.5% in assay [13]; 35.9% in assay [14]; 69.1% in assay [16]; -21.2% (active) in [17]; 55.9% in [19]; 53.6% in assay [18].
